Eight compounds from PubChem BioAssay (NCI) can be followed below.

The test in a line: NCI Yeast Anticancer Drug Screen. Data for the mlh1 strain (AID 171).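 Note: 0% = growth of vehicle-treated control cultures of the same strain.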 As to conditions: S. cerevisiae mlh1 strain growth inhibition, active compounds read high. On the procedure:
Growth inhibition of yeast strains with defined genetic alterations is measured as a screen for potential anti-cancer activity. Selected strains with alterations in DNA damage repair or cell cycle control were exposed to compounds and growth inhibition was measured relative to vehicle treated controls. The strain used in this assay is mlh1

Compounds without any hit were thinned out: in the full panel of roughly 79,000, 15% have a hit. A number with no mark means an inactive call. The source made the active and inactive calls. Cut-off read from the data, not from the text of the source: active = growth inhibition above about 70%; inactive = the rest.

`CCCCCCC1OCC(O)C(OCCCC)O1` (stereo not given): the growth inhibition is, setting by setting: (at 1.2 µM) 0%; (at 3.7 µM) -1%; (at 11.0 µM) 0%; (at 33.0 µM) 1%; (at 100.0 µM) 6%.
With `O=[N+]([O-])c1cc(Cl)ccc1S(=O)(=O)c1ccc(Cl)cc1[N+](=O)[O-]`, the growth inhibition was -3% (at 1.2 µM); 3% (at 3.7 µM); 44% (at 11.0 µM); 85% (active) (at 33.0 µM); 80% (active) (at 100.0 µM).
The like results for `O=C1C=CC(=Nc2cccc3c2-c2ccccc2C3=O)O1` were, in that order, 7%, 18%, 84% (active), 99% (active) and 99% (active).
Regarding `O=C1CSC(c2ccccc2)N1c1ccc(-c2ccc(-n3c(-c4ccccc4)nc4ccccc4c3=O)cc2)cc1` (stereo not given), the growth inhibition is, setting by setting: (at 1.2 µM) -1%; (at 3.7 µM) -2%; (at 11.0 µM) -1%; (at 33.0 µM) 14%; (at 100.0 µM) 54%.
On to `Cc1cc(C)c(S(=O)(=O)c2ccc(Cl)cc2)c(C)c1`, for which the growth inhibition was -8% (at 1.2 µM); -6% (at 3.7 µM); -6% (at 11.0 µM); -5% (at 33.0 µM); 30% (at 100.0 µM).
For `CC1=NN(C(=O)c2ccccc2O)C(=O)/C1=C/c1ccco1`, the growth inhibition runs as follows: (at 1.2 µM) 12%; (at 3.7 µM) 32%; (at 11.0 µM) 71% (active); (at 33.0 µM) 89% (active); (at 100.0 µM) 96% (active).
The like results for `O=C1NC(c2cccc(OCc3ccccc3)c2)Nc2ccccc21` (stereo not given) were, in that order, 1%, 1%, 5%, -4% and -14%.
The like results for `O=C(/C=C/c1ccsc1)c1cccs1` were, in that order, 6%, 3%, -8%, 25% and 96% (active).
